# Assay results taken from the supplement of paper PMC8728848.
# This excerpt belongs to a sample that is enriched for the strongest signals.
# B1: Epa1-NP-mutant-E227G (Candida glabrata), Q6VBJ0 (protein)
# chain: MILNPALFLNKCVCIYTTLILLLLTNGGYATSSNDISLASKDPTTFPLGCSPDITTPKKGLSMELYSYDFRKKGSYPCWDAAYLDPNYPRTGYKSHRLLAKVDGVTGNINFYYHATKGCTPQLGHLPASYNYPKPLTMTNFTMLLYGYFRPKVTGFHTFTISADDLLFVNFGAGNAFDCCRRDSSADHFGNYQAYAIWGSKTAKDELTVHLDAGVYYPIRLFYNNRGYDGALSFTFKTESNENTVSDFSEYFFSLDDTEEGCPGLISYDSSCASVKTSKIIGIDYHTETPNENLVPITKTIYHLGIPCTGTTTTPLCGSGFYDPLANKCVTINTSSTSSVTKTTSHTTSKEVSFHSSISSQKTLIPKSIPSPYGPIKSQSIPTEMETSSEISSSEYAFSDVISTPSHSPYTKKHSSLNSSSYTSTVIHSLTSYSISQGIFSTSLSEQNITSKSSTDKFSTATSMSNNITQSSIIISQFSTNNENYTTTSMHTSSDKISTETLNNSISTTTSILFSNSSTILKNNTTIISSDKDTHYHPVNPTIVCSTNKTEIICASITQPSISNSNNHWSSSVLKFNSTTVRSTLPSSAGSNETSINVPFSSSTESNTSTSSTSTSNSKMVRSTLPSSAGSNETSISVPFSSSTESNTSTSSTSTSNSKMVRSTLPSSAGSNETSINVPFSSSTESNTSTSSTSTSNSKTVRSTPFSSAGIIMTSLSQRNNKSASSYASSNSKCYNTADSCRKVHSTPSYLLTSSYTSEGVDYDCSLVSTKLKINDTNCVNNKHTTKSCLKTSVTTTIPTLEIKTARKSSSNTIGLHSYPTSSPNKSISSAPIIGYISSFKTIKTASPSYQTSDLTTITTITSLNNPGSTAVENTHESNDKSRKTSSNDISSKHSVIKETKDAVESSNKSHQTNTLKCSSIIIASSSHNSYESLGGTTLTLTLSKVYSPQNNDTLPFLEISEVNPSRTVLPESSKMMQYLTSTEERNKTARNTIATNIVSISTFHFEGEGNAIRMGYTQLLLMLIGIIVMNIGT
# How the values were obtained:
# Assay in all cases: glycan array binding signal (z-score within array); higher = stronger binding
# Settings in all cases: glycan notation: IUPAC condensed, linker removed; mutation: E227G
# [1] = molecular target: Fuc(a1-2)Gal(b1-3)GalNAc(a1-3)[Fuc(a1-2)]Gal(b1-4)Glc
# Procedure, shortened: (§1)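 From the Consortium for Functional Glycomics database, 3228 arrays were curated, keeping only those whose protein sequence was available. Binding is given as a within-array Z-score averaged across arrays sharing a protein sequence and across linkers. Negative Z-scores can be read as non-binding.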
# [2] = molecular target: Fuc(a1-2)Gal(b1-3)GlcNAc(b1-3)[Gal(b1-4)GlcNAc(b1-6)]Gal(b1-4)Glc
# Procedure, shortened: as §1
# [3] = molecular target: Fuc(a1-2)Gal(b1-3)[Fuc(a1-4)]GlcNAc(b1-2)Man(a1-3)[Fuc(a1-2)Gal(b1-3)[Fuc(a1-4)]GlcNAc(b1-2)Man(a1-3)]Man(b1-4)GlcNAc(b1-4)GlcNAc
# Procedure, shortened: as §1
# [4] = molecular target: Fuc(a1-2)Gal(b1-4)Glc
# Procedure, shortened: as §1
# [5] = molecular target: Fuc(a1-2)Gal(b1-4)GlcNAc(b1-2)Man
# Procedure, shortened: as §1
# [6] = molecular target: Fuc(a1-2)Gal(b1-4)[Fuc(a1-3)]GlcNAc(b1-2)Man(a1-3)[Fuc(a1-2)Gal(b1-4)[Fuc(a1-3)]GlcNAc(b1-2)Man(a1-6)]Man(b1-4)GlcNAc(b1-4)[Fuc(a1-6)]GlcNAc
# Procedure, shortened: as §1
# [7] = molecular target: Fuc(a1-2)Gal(b1-4)[Fuc(a1-3)]GlcNAc(b1-3)GalNAc
# Procedure, shortened: as §1
# [8] = molecular target: Fuc(a1-2)[Gal(a1-3)]Gal
# Procedure, shortened: as §1
# [9] = molecular target: Fuc(a1-2)[Gal(a1-3)]Gal(b1-4)GlcNAc(b1-2)Man(a1-3)[Fuc(a1-2)[Gal(a1-3)]Gal(b1-4)GlcNAc(b1-2)Man(a1-6)]Man(b1-4)GlcNAc(b1-4)[Fuc(a1-6)]GlcNAc
# Procedure, shortened: as §1
# [10] = molecular target: Fuc(a1-2)[Gal(a1-3)]Gal(b1-4)GlcNAc(b1-3)[Fuc(a1-2)[Gal(a1-3)]Gal(b1-4)GlcNAc(b1-6)]GalNAc
# Procedure, shortened: as §1
# [11] = molecular target: Fuc(a1-2)[GalNAc(a1-3)]Gal(b1-3)GalNAc(b1-3)Gal(a1-4)Gal(b1-4)Glc
# Procedure, shortened: as §1
# [12] = molecular target: Gal(a1-3)Gal(b1-3)GlcNAc(b1-2)Man(a1-3)[Gal(a1-3)Gal(b1-3)GlcNAc(b1-2)Man(a1-6)]Man(b1-4)GlcNAc(b1-4)GlcNAc
# Procedure, shortened: as §1
# [13] = molecular target: Gal(a1-4)Gal(b1-3)GlcNAc(b1-2)Man(a1-3)[Gal(a1-4)Gal(b1-3)GlcNAc(b1-2)Man(a1-6)]Man(b1-4)GlcNAc(b1-4)GlcNAc
# Procedure, shortened: as §1
# [14] = molecular target: Gal(b1-2)Gal
# Procedure, shortened: as §1
# [15] = molecular target: Gal(b1-3)Gal(b1-4)GlcNAc
# Procedure, shortened: as §1
# [16] = molecular target: Gal(b1-3)GalNAc
# Procedure, shortened: as §1
# [17] = molecular target: Gal(b1-3)GalNAc(b1-4)Gal(b1-4)Glc
# Procedure, shortened: as §1
# [18] = molecular target: Gal(b1-3)GlcNAc(b1-2)Man(a1-3)[Gal(b1-3)GlcNAc(b1-2)Man(a1-6)]Man(b1-4)GlcNAc(b1-4)GlcNAc
# Procedure, shortened: as §1
# [19] = molecular target: Gal(b1-3)GlcNAc(b1-3)GalNAc
# Procedure, shortened: as §1
# [20] = molecular target: Gal(b1-3)GlcNAc(b1-6)Gal(b1-4)GlcNAc
# Procedure, shortened: as §1
# [21] = molecular target: Gal(b1-3)GlcNAc6S
# Procedure, shortened: as §1
# [22] = molecular target: Gal(b1-3)[Fuc(a1-4)]GlcNAc
# Procedure, shortened: as §1
# [23] = molecular target: Gal(b1-3)[Neu5Ac(a2-6)]GalNAc
# Procedure, shortened: as §1
# [24] = molecular target: Gal(b1-4)Glc6S
# Procedure, shortened: as §1
# [25] = molecular target: Gal(b1-4)GlcNAc(b1-2)Man(a1-6)Man(b1-4)GlcNAc(b1-4)GlcNAc
# Procedure, shortened: as §1
# [26] = molecular target: Gal(b1-4)GlcNAc(b1-3)Gal(b1-4)GlcNAc(b1-2)Man(a1-3)[Gal(b1-4)GlcNAc(b1-3)Gal(b1-4)GlcNAc(b1-2)Man(a1-6)]Man(b1-4)GlcNAc(b1-4)[Fuc(a1-6)]GlcNAc
# Procedure, shortened: as §1
# [27] = molecular target: Gal(b1-4)GlcNAc(b1-3)Gal(b1-4)GlcNAc(b1-3)Gal(b1-4)GlcNAc(b1-3)Gal(b1-4)GlcNAc(b1-2)Man(a1-3)[Gal(b1-4)GlcNAc(b1-3)Gal(b1-4)GlcNAc(b1-3)Gal(b1-4)GlcNAc(b1-3)Gal(b1-4)GlcNAc(b1-2)Man(a1-6)]Man(b1-4)GlcNAc(b1-4)GlcNAc
# Procedure, shortened: as §1
# [28] = molecular target: Gal3S6S(b1-4)GlcNAc6S
# Procedure, shortened: as §1
# [29] = molecular target: Gal6S(b1-3)GlcNAc
# Procedure, shortened: as §1
# [30] = molecular target: Gal6S(b1-3)GlcNAc6S
# Procedure, shortened: as §1
binder,measurement,setting,value
B1,glycan array binding signal (z-score),[1],-0.144
same,glycan array binding signal (z-score),[2],-0.113
same,glycan array binding signal (z-score),[3],-0.037
same,glycan array binding signal (z-score),[4],-0.104
same,glycan array binding signal (z-score),[5],-0.202
same,glycan array binding signal (z-score),[6],-0.014
same,glycan array binding signal (z-score),[7],0.012
same,glycan array binding signal (z-score),[8],-0.147
same,glycan array binding signal (z-score),[9],-0.133
same,glycan array binding signal (z-score),[10],-0.138
same,glycan array binding signal (z-score),[11],-0.175
same,glycan array binding signal (z-score),[12],0.258
same,glycan array binding signal (z-score),[13],-0.089
same,glycan array binding signal (z-score),[14],-0.17
same,glycan array binding signal (z-score),[15],1.84
same,glycan array binding signal (z-score),[16],1.39
same,glycan array binding signal (z-score),[17],4.13
same,glycan array binding signal (z-score),[18],1.06
same,glycan array binding signal (z-score),[19],-0.236
same,glycan array binding signal (z-score),[20],4.84
same,glycan array binding signal (z-score),[21],2.52
same,glycan array binding signal (z-score),[22],-0.184
same,glycan array binding signal (z-score),[23],1.35
same,glycan array binding signal (z-score),[24],7.04
same,glycan array binding signal (z-score),[25],-0.117
same,glycan array binding signal (z-score),[26],0.016
same,glycan array binding signal (z-score),[27],-0.21
same,glycan array binding signal (z-score),[28],0.516
same,glycan array binding signal (z-score),[29],0.07
same,glycan array binding signal (z-score),[30],3.58
